Screens: PubChem, National Center for Advancing Translational Sciences (NCATS)
IL-1B inflam inh: blocks inflammasome-driven IL-1 beta release | THP-1 LPS/ATP IL-1B secretion, AlphaLISA, 16 h; active compounds read low | 4.7% of 360,000 active | activity change, % at 57.5 µM; in the data active means activity change below about -50%; inconclusive means mostly about -30% to -49%; further: on the % scale 0 is the no-effect control and ±100 the full control effect
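Secreted IL-1B measured by AlphaLISA bead assay after 16 h compound exposure of THP-1 cells; compounds (final up to 57.5 uM) added 1 h before LPS (250 ng/mL) and ATP (1.25 mM) stimulation; lower signal means less secretion.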
TDP1 cell noCPT: qHTS for Inhibitors of human tyrosyl-DNA phosphodiesterase 1 (TDP1): qHTS in cells in absence of CPT; Potency, µM (highest dose often 46.2 µM), for inactives: at the highest dose activity change, negative = growth inhibition, most hits filed as inhibitors; AID 686978, 2013; DT40 Tdp1-/- hTDP1 cells, no CPT, ATP luminescence, 48 h; 15% of 420,000 active; further: potency means the concentration at half of the fitted maximal effect; on the % scale 0 is the no-effect control and ±100 the full control effect; nearly all actives have a fitted effect of over 55% in size
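Camptothecin absent (DMSO only). Human TDP1-complemented DT40 knockout cells, 400 cells/well, 37 °C for minimum 48 hr; ATP measured via CellTiter-Glo, 30 min dark incubation, luminescence.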
HepG2 viability: kills HepG2 cells in TGF-b inhibitor counter-screen. HepG2 CAGA-GFP viability, ATP luminescence, 18 h. Potency, µM (doses to about 46.1 µM), for the others: top-dose activity change, negative = cytotoxicity, most hits filed as cytotoxic. 0.76% of 410,000 active. AID 588856; further: potency means the concentration at half of the fitted maximal effect
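CellTiter-Glo luminescence gave cytotoxicity after 18 hours at 37 degrees C. The cells were HepG2 CAGA-GFP in 1% FBS DMEM, stimulated with 500 pg/mL TGF-beta after compound addition. %Activity was normalised to no-cell wells (complete cell-killing) and DMSO (no toxicity), and curves were fitted and classified.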
TGFb SMAD3 inh: inhibitors of TGF-b signaling; Potency, µM (top dose mostly 46.1 µM), inactives show at the highest dose activity, negative = inhibition, actives largely listed as inhibitors; HepG2 CAGA-GFP TGF-b/SMAD3 reporter, GFP fluorescence, 18 h; TGF-beta stimulated, 500 pg/mL final; AID 588855; 1.2% of 410,000 active; further: potency means the concentration at half of the fitted maximal effect; on the % scale 0 is the no-effect control and ±100 the full control effect; nearly all actives have a fitted effect of over 65% in size
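Per well, imaged GFP fluorescence of HEPG2 CAGA-GFP cells gives the signal; cells get compound, then TGF-beta (500 pg/mL final), 18 h at 37 degrees C; %Activity versus -TGF-beta and +DMSO controls.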
TDP1 block: TDP1 (human) enzyme inhibition | Potency, µM (top dose mostly 130 µM), for the others: top-dose activity change, negative = inhibition, actives largely listed as inhibitors | 0.28% of 350,000 active | recombinant TDP1, AlphaScreen DNA substrate cleavage | Q9NUW8; further: potency means the concentration at half of the fitted maximal effect; on the % scale 0 is the no-effect control and ±100 the full control effect; nearly all actives have a fitted effect of over 40% in size
Target sequence (Q9NUW8 whole entry, looked up): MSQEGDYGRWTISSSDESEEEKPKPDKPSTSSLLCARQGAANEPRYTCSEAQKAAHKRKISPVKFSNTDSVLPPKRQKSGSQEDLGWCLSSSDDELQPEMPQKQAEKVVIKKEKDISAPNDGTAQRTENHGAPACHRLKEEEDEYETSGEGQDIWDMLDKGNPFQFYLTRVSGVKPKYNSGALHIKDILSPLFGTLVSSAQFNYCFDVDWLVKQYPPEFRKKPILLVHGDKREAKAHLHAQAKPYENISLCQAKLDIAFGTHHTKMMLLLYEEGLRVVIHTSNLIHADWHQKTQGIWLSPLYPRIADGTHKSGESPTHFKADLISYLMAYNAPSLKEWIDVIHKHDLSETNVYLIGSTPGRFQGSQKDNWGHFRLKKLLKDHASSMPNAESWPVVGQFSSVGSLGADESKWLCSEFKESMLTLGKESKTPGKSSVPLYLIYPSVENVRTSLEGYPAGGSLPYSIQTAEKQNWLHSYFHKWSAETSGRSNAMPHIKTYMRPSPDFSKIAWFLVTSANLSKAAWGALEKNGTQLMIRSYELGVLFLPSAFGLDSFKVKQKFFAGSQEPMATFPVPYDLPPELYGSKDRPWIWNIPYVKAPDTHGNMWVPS
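Here, a 5' biotin and 3' phosphotyrosine-FITC DNA oligonucleotide reports Tdp1 activity: intact substrate bridges AlphaScreen beads, while cleavage leaves a 3' phosphate and drops signal. All incubations at room temperature.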
TDP1 cell CPT: growth inhibition of DT40 Tdp1-/-;hTDP1 cells with camptothecin (screen for TDP1 inhibitors). chicken DT40 Tdp1-/-;hTDP1 cells + 20 nM CPT, ATP luminescence, 48 h. Potency, µM (highest dose often 46.2 µM), for inactives: top-dose activity change, negative = growth inhibition, hits mostly inhibitors. 12% of 420,000 active. AID 686979; further: potency means the concentration at half of the fitted maximal effect; on the % scale 0 is the no-effect control and ±100 the full control effect; nearly all actives have a fitted effect of over 55% in size
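Chicken DT40 Tdp1-/- cells stably complemented with human TDP1 were seeded at 400 cells/well in medium containing 20 nM camptothecin, exposed to pin-transferred compounds, and grown at 37 °C for at least 48 hr. Viability was read as ATP luminescence.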
Starred values were filed as active, the others as inactive; ? = inconclusive; · = not tested or not shown; [ ] = another dose, or the depositor's remark. Sampled rows, rich in hits. Any-hit rate of the full collection: about 18%. Unless noted, the call rests on the fitted dose curve; in most records, active means well fitted curve in the direction sought with a large enough effect; inconclusive means small, poorly fitted or top-dose-only effect, or another doubt; inactive means no such curve, though single readings can be large; an effect the other way counts as inactive or inconclusive.

SMILES	IL-1B inflam inh	TDP1 cell noCPT	HepG2 viability	TGFb SMAD3 inh	TDP1 block	TDP1 cell CPT
CC(=O)c1ccc(N2C(=O)N(Cc3ccc(F)cc3)c3ccccc3S2(=O)=O)cc1	·	16µM*	1%	0%	4%	21µM*
CCOc1nc(C#N)nc(N2CCCCC2)n1	-92*	15µM*	-27%	-11%	5%	21µM*
C[N+]1(C)CC(O)[C@H](C(=O)[O-])C1 (stereo not given in full)	·	-3%	·	·	-6%[56.1 µM]	0%
COc1ccc(N=Cc2nc(-c3ccccc3)oc2OC(C)=O)cc1	-9	13µM*	-27%	-14%	1%	?
CSc1nncc(/C(C)=N\Nc2cccc(C)c2)n1	3	-18%	-15%	-11%	4%	-15%
Cn1c(=O)c2c(nc(NCCc3ccccc3)n2Cc2ccc(Cl)c(Cl)c2)n(C)c1=O	·	6.5µM*	-18%	-19%	·	?
COc1ccc(Cl)cc1S(=O)(=O)n1cnc2ccccc21	7	?	-3%	1%	3%	23µM*
O=C(COC(=O)Cc1ccc(Cl)cc1)NC1CCCC1	3	5%	2%	-1%	0%	6%
Cc1ccc(S(=O)(=O)NCc2ccccc2)cc1C(=O)N1CCCC(C(F)(F)F)C1 (stereo not given)	-12	18µM*	11%	-19%	-8%	?
CCn1c(SC(C)C)nnc1-c1cc(-c2ccccc2)sc1N	-6	16µM*	-24%	?	10%	?
CCCCCNC(=O)C(c1ccnc2ccccc12)n1c(=O)c(-c2ccccc2)nc2ccccc21 (stereo not given)	30	?	·	·	·	?
CCOc1ccc(-n2c(SCC(=O)NCc3ccco3)nnc2-c2c[nH]c3ccccc23)cc1	-29	13µM*	-14%	-17%	10%	?
O=c1c(O)c(-c2ccc3c(c2)OCO3)oc2ccccc12	-1	?	17%	30%	-1%	18µM*
CC(C)c1ccc(Nc2cc(C(=O)NC3CCCCC3)c3ccccc3n2)cc1	·	21µM*	-13%	4%	2%	10µM*
CCCCCCC(=O)Nc1ccc(Br)cn1	0	-2%	-10%	13%	-4%	-5%
Cc1[nH]n2c(=O)cc(-c3ccc(Cl)cc3)nc2c1-c1ccccc1	·	0.92µM*	-43%	10µM*	14%	0.65µM*
Cc1ccc(NC(=O)c2cnn(-c3ccccc3)c2C)cc1	?	?	-4%	-9%	·	-43%
Nc1c(N2CCCCC2)c2ccccc2oc1=O	2	-8%	-2%	0%	0%	-4%
CC(C)N(CCO)Cc1nc(N2CCOCC2)c2cc(Cl)ccc2n1	·	21µM*	·	·	·	?
CCCN(C(=O)Cn1cnc2sc(C)c(S(=O)(=O)N3CCN(c4ncccn4)CC3)c2c1=O)c1cccc(C)c1	·	15µM*	7%	5%	4%	-26%
O=c1[nH]nc(SCCS(=O)(=O)c2ccc(F)cc2)n1-c1ccccc1	-88*	?	-2%	-3%	3%	29µM*
CN(C)C(=O)/C(=C/c1ccc(-c2cccc([N+](=O)[O-])c2)o1)NC(=O)c1ccccc1	?	?	-2%	0%	·	?
CC1(C(=O)Nc2ccc3c(c2)OCO3)Cc2c(-c3cccc(C(N)=O)c3)ccnc2O1 (stereo not given)	15	4.1µM*	-1%	7%	·	2.9µM*
